This passage reports growth inhibition results from PubChem BioAssay (NCI).

The nature of assay [1]: NCI Yeast Anticancer Drug Screen. Data for the rad50 strain (AID 155).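 Also: 0% = growth of vehicle-only cultures of the same strain.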 To be noted: S. cerevisiae rad50 strain growth inhibition; at 50.0 µM; stronger effect = higher value. A digest of the protocol:
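Growth of the mutant yeast was measured after compound exposure and referenced to vehicle-treated cultures.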

Assay [2] in a line: NCI Yeast Anticancer Drug Screen. Data for the mec2-1 strain (AID 157). To be noted: S. cerevisiae mec2-1 strain, at 50.0 µM, stronger effect = higher value. A digest of the protocol:
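Cells of the genetically defined mec2-1 yeast strain are incubated with test compound. Inhibition of growth is calculated against vehicle-treated controls.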

A short description of assay [3]: NCI Yeast Anticancer Drug Screen. Data for the sgs1 mgt1 strain (AID 161).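 Also: 0% = growth of cultures given vehicle only.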 To be noted: S. cerevisiae sgs1 mgt1 strain, at 50.0 µM, stronger effect = higher value. A digest of the protocol: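 Test agents were incubated with a DNA-repair-mutant yeast strain. Growth was then read and compared against vehicle-treated controls.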
A short description of assay [4]: NCI Yeast Anticancer Drug Screen. Data for the cln2 rad14 strain (AID 165).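 Also: 0% = growth equal to vehicle treated cultures.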 Particulars: S. cerevisiae cln2 rad14 strain, at 50.0 µM, stronger effect = higher value. The method, boiled down:
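The screen exposed genetically defined yeast (cln2 rad14) to test compounds and scored growth inhibition relative to vehicle-treated controls.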

Assay [5] in a line: NCI Yeast Anticancer Drug Screen. Data for the bub3 strain (AID 167). Particulars: S. cerevisiae bub3 mutant strain, at 50.0 µM, stronger effect = higher value. A digest of the protocol: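 Whole-cell yeast assay. The mutant strain was incubated with compounds, and growth inhibition was determined by comparison with vehicle-treated cells.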
Assay [6] is described as follows: NCI Yeast Anticancer Drug Screen. Data for the mlh1 rad18 strain (AID 175). Particulars: S. cerevisiae mlh1 rad18 strain growth inhibition; at 50.0 µM; stronger effect = higher value. A digest of the protocol:
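Compound-treated yeast growth, normalised to vehicle controls. Strain bears defined DNA repair mutations.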

Each structure is given as a SMILES string. About 79,000 compounds went through this panel and 15% of them were active in at least one assay; those are over-represented in the sample as a whole. A number with no mark means an inactive call. Active and inactive are the calls of the source. Rule as the data show it: active = growth inhibition above about 70%; inactive = the rest.

`CC1=CC(=O)/C(=C/N2CCNC2=S)C(=O)O1`: the growth inhibition is -24.6% in assay [1]; -20.6% in assay [2]; 1.3% in assay [3]; 5.65% in assay [4]; -31.3% in assay [5]; 4.7% in assay [6].
As for `NC(=S)N/N=C1/C(=O)N(c2ccccc2)C(=O)C1C(=O)Nc1ccccc1` (stereo unspecified), the growth inhibition was 46.2% in assay [1]; 16.8% in assay [2]; 38% in assay [3]; 0.9% in assay [4]; -0.25% in assay [5]; 39.1% in assay [6].
In the case of `COC1CCC(C(C)(C)C)CC1` (stereo unspecified), the growth inhibition in assay [1] is 2.45%; in assay [2], -11.6%; in assay [3], 0.15%; in assay [4], -3.8%; in assay [5], 5.85%; in assay [6], -21.7%.
Take `CC(C)NC1(C(N)=O)CCN(Cc2ccccc2)CC1`: the growth inhibition in assay [1] is 7.85%; in assay [2], -17.2%; in assay [3], 8.1%; in assay [4] it was -3.15%; in assay [5] it was -51.9%; in assay [6] it was 18.1%.
In the case of `O=C1CNC(=O)N1`, the growth inhibition in assay [1] was -38.1%; in assay [2], 23.8%; in assay [3], 2%; in assay [4] it was -11.7%; in assay [5], 3.85%; in assay [6] it was -38.2%.
For `CCOC(=O)C1=C(C)NC(C)=C(C(=O)OCC)C1C`, the growth inhibition in assay [1] was -29.1%; in assay [2], -35.9%; in assay [3], 4.5%; in assay [4] it was -10.5%; in assay [5], -22.1%; in assay [6], -6.8%.
Take `CC1=CC2(C)OC3C(=O)N(c4ccc(Cl)cc4)C(=O)C3C2N=C1` (stereo unspecified): the growth inhibition in assay [1] was -7.65%; in assay [2], -22.9%; in assay [3], -24%; in assay [4] it was 9.6%; in assay [5], -20.1%; in assay [6], -3.35%.
For the compound `CC(=O)OC(C)=O`, the growth inhibition in assay [1] is -20.2%; in assay [2] it was 9.9%; in assay [3] it was 8%; in assay [4] it was -33%; in assay [5], 7.55%; in assay [6] it was -16.4%.
For `Cc1ccc(-c2cnc3c(n2)c(=O)[nH]c(=O)n3C)cc1`, the growth inhibition in assay [1] was 29.5%; in assay [2] it was 19.1%; in assay [3], 20.5%; in assay [4], 13.8%; in assay [5] it was 17.4%; in assay [6] it was 35.6%.
Regarding `CCCCCCC(/C=N\N=C\c1ccco1)=C\c1ccccc1`, the growth inhibition in assay [1] is -2.7%; in assay [2], 6.15%; in assay [3] it was 1.25%; in assay [4], 2.75%; in assay [5], 16.9%; in assay [6], -7.8%.
On to `Cc1ccc(N=C=C(c2ccc(Cl)cc2)c2ccc(Cl)cc2)cc1`, for which the growth inhibition in assay [1] was 73.2% (active); in assay [2] it was 64.4%; in assay [3] it was 70.8% (active); in assay [4], 60.2%; in assay [5], 59.6%; in assay [6] it was 77.2% (active).
With `O=C(C#CP(=O)(O)c1ccccc1)c1ccccc1`, the growth inhibition in assay [1] was 22.5%; in assay [2], 16.4%; in assay [3] it was -6.2%; in assay [4], 17.5%; in assay [5], -17.6%; in assay [6], 3.05%.
In the case of `CCC1(C)CCC(C)c2ccccc21` (stereo unspecified), the growth inhibition in assay [1] is -1.75%; in assay [2], -5.4%; in assay [3], 3.45%; in assay [4] it was 3.45%; in assay [5], -0.8%; in assay [6], 0.3%.
Regarding `Nc1nc(/C=C(/O)c2ccccc2)c2ncn(C3OC(CO)C(O)C3O)c2n1` (stereo unspecified), the growth inhibition in assay [1] is 25.3%; in assay [2] it was -6.25%; in assay [3], 13.4%; in assay [4], -4.7%; in assay [5], 11.2%; in assay [6], -17.8%.
For `O=S(=O)(SC1=NCCN1)c1cccc2ccccc12`, the growth inhibition was 3% in assay [1]; 3.5% in assay [2]; 20.1% in assay [3]; 30% in assay [4]; -3% in assay [5]; 8.45% in assay [6].
In the case of `CC(C)CC(C)N=C1CC2CCC1(C)C2(C)C` (stereo unspecified), the growth inhibition in assay [1] was -32.3%; in assay [2] it was -24.6%; in assay [3] it was -3.35%; in assay [4], -14.2%; in assay [5] it was -7.15%; in assay [6], -7.05%.
Consider `C/C(=N/O)C1CC(C)([N+](=O)[O-])CCC1(C)O` (stereo unspecified), for which the growth inhibition is -8.15% in assay [1]; -13.6% in assay [2]; -19.2% in assay [3]; -8.5% in assay [4]; 5.45% in assay [5]; 5.65% in assay [6].
Turning to `CC1=NN(c2ccc(S(=O)(=O)O)cc2)C(=O)C1N=Nc1ccc(C)c(S(=O)(=O)Nc2ccccc2)c1` (stereo unspecified), the growth inhibition in assay [1] is 5.95%; in assay [2], -17.9%; in assay [3] it was 8%; in assay [4], 15%; in assay [5], 5.45%; in assay [6], 10.8%.
Turning to `N#CC1(C2CC(=O)N(c3ccccc3)C2=O)CCCCC1=O` (stereo unspecified), the growth inhibition is 10.4% in assay [1]; -21.7% in assay [2]; 26.5% in assay [3]; -3.1% in assay [4]; 2% in assay [5]; -6.7% in assay [6].
Regarding `Cc1ccc(N=C2C(=Nc3ccc(C)cc3)N(c3ccc(C)cc3)C(=S)N2C(=O)c2ccccc2)cc1`, the growth inhibition is -5.4% in assay [1]; -27.1% in assay [2]; 7.9% in assay [3]; 26.3% in assay [4]; -29.6% in assay [5]; -13.1% in assay [6].
Regarding `Cc1nc2cccc([N+](=O)[O-])c2s1`, the growth inhibition is 15.2% in assay [1]; 1.7% in assay [2]; 28.4% in assay [3]; 11.7% in assay [4]; 17.4% in assay [5]; 20.4% in assay [6].
